Experimental data taken from PubChem BioAssay (NCI).
Compounds without any hit were thinned out: in the full panel of roughly 79,000, 15% have a hit. Unmarked numbers belong to inactive results. The source made the active and inactive calls. Rule as the data show it: active = growth inhibition above about 70%; inactive = the rest. Where a SMILES comes first, the peptide text is derived from it. The star is where a group is joined. Boc = CC(C)(C)OC(=O)*; Bn = c1ccc(C*)cc1

Tests used:
[1] = NCI Yeast Anticancer Drug Screen. Data for the rad50 strain (AID 155);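 also: 0% = growth of vehicle-only cultures of the same strain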; conditions: S. cerevisiae rad50 strain growth inhibition; at 50.0 µM; stronger effect = higher value
Outline: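 DNA repair mutant yeast, compound exposure, growth read-out; inhibition is taken relative to vehicle.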

[2] = NCI Yeast Anticancer Drug Screen. Data for the mec2-1 strain (AID 157); conditions: S. cerevisiae mec2-1 strain, at 50.0 µM, stronger effect = higher value
Outline: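 Mutant yeast (mec2-1) grown with compound; growth inhibition relative to vehicle control reported.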

[3] = NCI Yeast Anticancer Drug Screen. Data for the sgs1 mgt1 strain (AID 161);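 also: 0% = growth of cultures given vehicle only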; conditions: S. cerevisiae sgs1 mgt1 strain, at 50.0 µM, stronger effect = higher value
Outline: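 This yeast growth screen uses a strain with defined DNA-repair lesions; compound-treated growth is compared with vehicle-treated growth.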

[4] = NCI Yeast Anticancer Drug Screen. Data for the cln2 rad14 strain (AID 165);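 also: 0% = growth equal to vehicle treated cultures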; conditions: S. cerevisiae cln2 rad14 strain, at 50.0 µM, stronger effect = higher value
Outline: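 Readout is yeast growth inhibition versus vehicle-treated controls, using a strain with cln2 and rad14 alterations exposed to compound.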

[5] = NCI Yeast Anticancer Drug Screen. Data for the bub3 strain (AID 167); conditions: S. cerevisiae bub3 mutant strain, at 50.0 µM, stronger effect = higher value
Outline: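 In this screen, a yeast mutant lacking normal mitotic checkpoint function is challenged with compound. Relative growth versus vehicle gives the inhibition value.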

[6] = NCI Yeast Anticancer Drug Screen. Data for the mlh1 rad18 strain (AID 175); conditions: S. cerevisiae mlh1 rad18 strain growth inhibition; at 50.0 µM; stronger effect = higher value
Outline: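 Genetically defined yeast (DNA repair-deficient) exposed to compounds; growth inhibition determined relative to vehicle.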

Structure (SMILES) | growth inhibition [1] | growth inhibition [2] | growth inhibition [3] | growth inhibition [4] | growth inhibition [5] | growth inhibition [6]
CN(C)c1ccc(/C=N/NC(=O)c2ccccc2NC(=O)c2ccc(Cl)cc2)c(Cl)c1 | 1.4% | 0.45% | 19.9% | -6.3% | -6.1% | 0.5%
CC(=O)c1ccccc1[N+](=O)[O-] | 2.95% | -12.5% | 21.7% | 5.85% | -7.55% | 30.1%
Cn1c(=O)c2c(ncn2-c2ccc(N)cn2)n(C)c1=O | -7.1% | -4.55% | -7.15% | 9.45% | 11.2% | 4.1%
COc1ccc(NC(=O)Nc2ccc(Br)cc2)cc1 | -9.55% | 5.7% | -0.15% | -34% | -4.6% | -15.2%
COc1ccc(C2CC2c2ccc(C#N)cc2)cc1 (stereo unspecified) | 7.05% | -6.4% | -1% | -40.6% | 6.25% | -22.8%
c1cc2c3c(cccc3c1)-c1nc3c(ccc4ccccc43)nc1-2 | -0.15% | 22.8% | 19.6% | 11.6% | 10.4% | 12.3%
COC(=O)C(CC(C)C)NC(=O)CNC(=O)C(Cc1ccc(OCc2ccccc2)cc1)NC(=O)C(COCc1ccccc1)NC(=O)OC(C)(C)C (stereo unspecified) (Boc-S(Bn)Y(Bn)GL-OMe; configuration not given here) | -26.8% | -22.6% | -23.8% | 11.8% | 2.65% | -10.5%
COC(=O)c1ccc(OC)cc1O | 1.5% | 1.8% | -13.4% | -19.9% | 3.2% | -2%
CCOC(=O)C1(C#N)C(C#N)(C#N)C1(C)CC (stereo unspecified) | 10.8% | -1.2% | 24.8% | -1.1% | 0.75% | -0.75%
CC12CCC(O)CC1=CCC1C2CCC2(C)C(C(=O)O)=CCC12 (stereo unspecified) | 1.3% | 46.5% | 29.6% | 21.8% | 49.1% | 34.5%
CSC(=S)S(=O)(=O)C12CC3CC(CC(C3)C1)C2 | 90.5% (active) | 93.2% (active) | 89.5% (active) | 90% (active) | 86.5% (active) | 92.6% (active)
S=C(Nc1ccccc1)N1CC2C3CCC(O3)C2C1 (stereo unspecified) | 16.6% | 12.6% | 10.2% | 3.15% | 22.5% | 22.6%
O=[N+]([O-])c1cccc(NSNc2cccc([N+](=O)[O-])c2)c1 | 18.1% | 23.9% | 25.6% | 23.1% | 6.45% | 11%
COc1ccc(C)c(CN(C)C)c1 | 7.85% | -7.7% | 8.35% | 5.25% | -1.2% | 23.6%
CC(C)OC(=O)c1ccc(NCC2=CC(=O)C=CC2=O)cc1 | 39.1% | 79.2% (active) | 63.5% | 57.1% | 46.1% | 88.2% (active)
Cc1cc(Br)cc(C)c1NC(=O)C(=O)CC(=O)c1sc(-n2nc(-c3ccccc3)cc2-c2ccccc2)nc1C | 5.7% | 1.75% | -32.5% | 28.5% | 33.8% | 15.7%
Fc1ccc(Cl)c2cccnc12 | 2.75% | 9.85% | -6% | -33.7% | 3.95% | 8.1%
CC(=O)Nc1cccc2c1C(=O)c1c(c(O)c3ccccc3c1O)C2=O | 24.9% | -9.85% | -12.8% | -9.3% | -8.4% | -1.85%
O=C(Oc1c(Cl)c(Cl)c(Cl)c(Cl)c1Cl)c1ccc([N+](=O)[O-])cc1 | -27.6% | -1.55% | -26.6% | -49% | 3.9% | -9.25%
CC1=CC(CO)C2C(=O)NC(=O)C2C1C (stereo unspecified) | 7.2% | -6.15% | -9.75% | -39.5% | -17.1% | 7.7%
CC(C)(C)c1cc(-c2cc(C(C)(C)C)[nH]n2)n[nH]1 | 12.8% | 4% | 12.7% | 9.05% | 14.2% | 10.3%

Structure (SMILES) | growth inhibition [1] | growth inhibition [2] | growth inhibition [3] | growth inhibition [4] | growth inhibition [5] | growth inhibition [6]
COc1ccc(NC=O)c(C(=O)CCNC(C)=O)c1 | -14.9% | -20.2% | -13.4% | -6.8% | -16.3% | -51.2%
O=C1C(c2ccccc2)=C2c3ccccc3-c3ccccc3C2(O)C1c1ccccc1 (stereo unspecified) | 91.8% (active) | 94.8% (active) | 94.4% (active) | 91.5% (active) | 90.9% (active) | 94.2% (active)
CC(CN1c2ccccc2Sc2ccccc21)N(C)CCO (stereo unspecified) | 3% | -24.7% | -4.05% | -1.6% | -4.3% | -0.9%
O=C(O)C(Cc1c[nH]c2ccccc12)N1C(=O)c2ccccc2C1=O (stereo unspecified) | 18.5% | 26.6% | -8.15% | -12.3% | -2.5% | 28.6%
COc1ccc(-c2cc(-c3ccccc3)nc(/N=C\c3ccccc3)n2)c(O)c1 | -10.7% | -20.4% | -15.5% | -17.9% | -34.7% | -51.2%
C/C(CC(=O)Nc1ccccn1)=N\c1ccccn1 | 14.2% | -16.5% | -6.6% | -0.35% | 1.95% | 9.95%
CN/N=C(/c1nc2ccc([N+](=O)[O-])cc2[nH]c1=O)C(O)c1ccc(C(O)/C(=N\NC)c2nc3ccc([N+](=O)[O-])cc3[nH]c2=O)cc1 (stereo unspecified) | 31.2% | -5.55% | 0.6% | -26.2% | -3.85% | 19.4%
C/C=C\C=N\NC(=O)C(=O)N/N=C/C=C\C | 0.9% | -17.1% | -7.55% | -56.5% | -8.5% | -0.75%
CCCCCCCCCCCCCCCC/C(C)=C\C(=O)OC | 3.8% | 20.3% | 22.9% | -0.9% | 28.9% | 16.1%
CCN(CC)CCSC(=O)c1ccc([N+](=O)[O-])cc1 | 20.1% | 7.7% | 15.6% | 19.8% | 38.5% | 8.1%
O=C(CCC(=O)Nc1cc(Cl)ccc1Cl)CC(=O)c1ccc(Cl)cc1 | 14.1% | 24.9% | 10.4% | 11% | -1.65% | -6.75%
CCc1n[nH]c(=O)n1N1C(=O)C2CCCCC2C1=O (stereo unspecified) | 16.1% | -20.5% | 35.1% | 6.5% | 3.2% | -25.9%
N#CCCN(CCC#N)c1ccc(/C=C2\N=C(c3cc([N+](=O)[O-])ccc3Cl)N(S(=O)(=O)c3ccccc3)C2=O)cc1 | 23.2% | 16.3% | 3.5% | -47.4% | -1.35% | 28.1%
C=CCCCCCCCCC(=O)NC(C)C(C)(C)C (stereo unspecified) | 29.9% | 19.8% | 14.7% | 39% | 27.3% | 25.5%
Nc1ccc2cccc(N)c2n1 | 34.5% | 12.2% | 8.85% | 5.9% | -5.65% | -0.55%
COc1ccc(N2C=Nn3c(nc4sc(C)c(C)c4c3=O)C2)cc1 | 7% | 12.9% | 20.9% | -12.3% | 12.9% | -1%
COC(=O)C1C2CC3C1C3C2C(=O)OC (stereo unspecified) | -14.2% | -8.2% | -4.45% | 19.6% | -14.6% | -18.6%
NC(CSS(=O)(=O)O)C(=O)O (stereo unspecified) | 3.05% | -2.4% | -1.55% | -31.9% | -12.8% | 2.6%
Cn1c(=O)c2c(nc(N3CCOCC3)n2CCCNCC(O)c2ccc(O)c(O)c2)n(C)c1=O (stereo unspecified) | -40.9% | 4.3% | -13.2% | -29.9% | -2.1% | -21.6%
NC(N)=NC(N)=Nc1ccc2ccccc2c1 | 58.4% | 12.3% | 17% | 20.3% | 8.6% | 22.6%
